From PubChem BioAssay (NCI)
This is part of a sample that, as a whole, favours compounds with a hit. Of some 79,000 tested, about 15% had one in any assay. Unmarked numbers belong to inactive results. Calls of active or inactive are those of the source. No stated cut-off is given here; in the data, active means growth inhibition above about 70%; inactive means the rest.

What was measured:
[1] = NCI Yeast Anticancer Drug Screen. Data for the rad50 strain (AID 155);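 further: 0% = growth of vehicle-only cultures of the same strain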; details: S. cerevisiae rad50 strain growth inhibition; at 50.0 µM; active compounds read high
Outline: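 Relative growth inhibition (compound vs vehicle) was measured in yeast with a defined repair-gene alteration.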

[2] = NCI Yeast Anticancer Drug Screen. Data for the mec2-1 strain (AID 157); details: S. cerevisiae mec2-1 strain, at 50.0 µM, active compounds read high
Outline: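 Compounds were applied to mec2-1 yeast cells. Their growth was then compared with that of vehicle-treated cultures to give growth inhibition.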

[3] = NCI Yeast Anticancer Drug Screen. Data for the sgs1 mgt1 strain (AID 161);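 further: 0% = growth of cultures given vehicle only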; details: S. cerevisiae sgs1 mgt1 strain, at 50.0 µM, active compounds read high
Outline: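 Percent growth inhibition was derived by comparing compound-exposed mutant yeast with vehicle-exposed cultures. The strain carries alterations in DNA damage repair.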

[4] = NCI Yeast Anticancer Drug Screen. Data for the cln2 rad14 strain (AID 165);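 further: 0% = growth equal to vehicle treated cultures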; details: S. cerevisiae cln2 rad14 strain, at 50.0 µM, active compounds read high
Outline: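 Strain: cln2 rad14 yeast, altered in cell cycle control and DNA damage repair. Read-out: growth inhibition vs vehicle.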

[5] = NCI Yeast Anticancer Drug Screen. Data for the bub3 strain (AID 167); details: S. cerevisiae bub3 mutant strain, at 50.0 µM, active compounds read high
Outline: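 Screening used yeast with an engineered genetic alteration affecting cell cycle control. Compound-exposed cultures were compared with vehicle cultures, and reduced growth was taken as inhibition.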

[6] = NCI Yeast Anticancer Drug Screen. Data for the mlh1 rad18 strain (AID 175); details: S. cerevisiae mlh1 rad18 strain growth inhibition; at 50.0 µM; active compounds read high
Outline: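 A repair-deficient yeast strain is exposed to test compound, and growth is scored relative to vehicle-treated controls.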

Row | Compound | growth inhibition [1] | growth inhibition [2] | growth inhibition [3] | growth inhibition [4] | growth inhibition [5] | growth inhibition [6]
1 | CCOc1ccc(N=Nc2c(C)nn(C(N)=S)c2OCC)cc1 | -54.6% | -21.6% | 11.6% | -38.5% | -5.25% | -7.35%
2 | CN(C)c1nc(S(C)(=O)=O)nc2nc(S(C)(=O)=O)[nH]c12 | 2.45% | -19.1% | -4% | -47% | 1.95% | -17.6%
3 | CCOC(=O)c1ccc2c(c1)C(C)(SC)C(=O)N2 (stereo unspecified) | -12.7% | 0.7% | -2.85% | 4.65% | -6.55% | -1.35%
4 | O=C(CCCl)Nc1c(Cl)cccc1Cl | 10.2% | 11.7% | 8.9% | 18.6% | 21.1% | -3.65%
5 | COc1cc(CCCOC(=O)/C=C/c2ccc(O)c(O)c2)cc(O)c1O | 19.1% | -18.3% | 1.05% | -17.4% | -0.8% | -72.4%
6 | Cc1cc(=O)[nH]c(NN2C(Cl)C(=O)C2c2ccc(Cl)cc2)n1 (stereo unspecified) | 10.6% | 7.45% | 4.2% | -7.9% | 8% | -18.4%
7 | Cc1nn(CCO)c2nc(N)nc(N)c12 | 2.05% | 3.35% | -0.4% | -1.45% | -6.35% | -3.2%
8 | Cc1cc(S(=O)(=O)Nc2nc(N)nc(N(C)C)n2)c(S)cc1Cl | 1.4% | -17.2% | -3.5% | 1.9% | -46% | 15.1%
9 | CC(C)=C1C(=O)C[C@]2(C)C[C@H]3/C(=C(/C)CCC12)CC[C@@]3(C)O (stereo partly specified) | 46.5% | -1.25% | 2% | 28.6% | -6.05% | -8.4%
10 | CC(OC(=O)CC(c1ccccc1)N1CCCCC1)c1ccccc1 (stereo unspecified) | 64.7% | 1.3% | 41.1% | 5.3% | 57.5% | 33.9%
11 | BrCCCCOc1ccccc1 | 3.5% | 2.65% | -11.3% | -4.25% | -2.7% | 2.7%
12 | Cc1ccc(S(=O)(=O)N(CCOS(C)(=O)=O)CCOS(C)(=O)=O)cc1 | 12.3% | -13.2% | -0.8% | -2.1% | 9.45% | 5.25%
13 | Cc1cccc(C[P+](C/C=C/c2ccccc2)(c2ccccc2)c2ccccc2)c1 | 98.8% (active) | 99.7% (active) | 99.7% (active) | 99% (active) | 99.5% (active) | 99.5% (active)
14 | CCCCN1C(=O)C(NC(C)=O)C1COC(C)(C)C (stereo unspecified) | -21.9% | -5.2% | -28.4% | -8.65% | -28.1% | -35.5%
15 | CC(NC(=O)OCc1ccccc1)C(=O)Nc1ccc(C(=O)O)c(O)c1 (stereo unspecified) | 5.55% | -5.1% | 11.9% | -9% | 45.1% | -10.8%
16 | CC(=O)Nc1ccc(/C=N/NC(=O)/C=C/c2ccccc2)cc1 | -7.15% | 3.25% | 6.25% | -5% | -1% | 2.15%
17 | O=c1sc2ccccc2n1CCN(CCn1c(=O)sc2ccccc21)c1ccccc1 | 39.7% | -7.75% | 13.6% | -45.5% | 1.65% | 14.2%
18 | O=C(O)Cc1ccc2ccccc2c1 | 6.3% | 13.2% | 20.6% | 3.6% | 0.45% | 48%

Row | Compound | growth inhibition [1] | growth inhibition [2] | growth inhibition [3] | growth inhibition [4] | growth inhibition [5] | growth inhibition [6]
19 | O=C(CCSC(=S)Nc1ccc(Cl)cc1)NNc1ccccc1 | 1.8% | -25.1% | -0.65% | -30.4% | 6.6% | 18.2%
20 | COC(=O)C1C2C=CC(C2)C1C(=O)OC (stereo unspecified) | -20.5% | 36.5% | -10.8% | -27.9% | -7.95% | 0.1%
21 | NC(=NCC(O)c1ccccc1)Nc1ccccc1 (stereo unspecified) | 0.75% | -8.6% | 15.1% | 6.1% | 18.1% | 10.6%
22 | CC(C)=NC(C(=O)O)C(C)(C)S (stereo unspecified) | -17.6% | -15.2% | -18.1% | -12.3% | -62% | -17.1%
23 | COc1ccc(CCCCC(=O)O)cc1 | -12.1% | -3.4% | -0.65% | -2.7% | -7.55% | -9.1%
24 | CNc1nc(C)nc(NC)n1 | -29.9% | -5.1% | -30.4% | -36.2% | 18.4% | -22.9%
25 | O=CC(CO)CC(C=O)n1cnc2c(=O)[nH]cnc21 (stereo unspecified) | -11.2% | -16.1% | -15.2% | 2.55% | -9.45% | 1.95%
26 | CC(=O)NS(=O)(=O)c1ccc(NC(=O)CCC(=O)O)cc1 | -8.95% | -20.4% | 2.4% | 7.2% | 9.1% | 4%
27 | O=C(O)c1c[nH]c2cc(OCc3ccc(Br)cc3)ccc2c1=O | 13.8% | 0.65% | -1.85% | 6.9% | 2.5% | 9.45%
28 | N#Cc1nc(NC(=O)c2ccccc2)sc1N | -5.7% | -29.9% | -27.6% | 11.2% | 4.2% | -10.2%
29 | C=CCc1cc(OC)ccc1O | 22.3% | 36.8% | 30.8% | -3% | 22.3% | 19.6%
30 | CCN(CC)C(=O)c1ccc(C)c(N=NN(C)C)c1 | -5.7% | -36.2% | -20.9% | -0.15% | -19.9% | -8.75%
31 | NC(=O)N/N=C1\CCCCC12CCCCC2 | 4.3% | 6.25% | -4.9% | -16.1% | 2.2% | -11.4%
32 | O=C(O)C(Oc1ccc(Cl)cc1Cl)C(Oc1ccc(Cl)cc1Cl)C(=O)O (stereo unspecified) | -3.95% | -4.1% | -9.95% | -15.5% | 1.75% | 3.75%
33 | CCCCCCCCCCCCCC(=O)OCC1OC(n2cc(F)c(=O)[nH]c2=O)C(N)C(OC(=O)CCCCCCCCCCCCC)C1O (stereo unspecified) | 27.4% | 7.4% | 22.5% | 35.3% | 11.6% | 24.1%
34 | CCC(C)c1cc(C(C)(C)C)cc(-n2nc3ccccc3n2)c1OS(=O)(=O)c1cccc(N)c1 (stereo unspecified) | -4.4% | -27.1% | -12.8% | 2.7% | -16.9% | -22%
35 | CC(=O)NC(c1ccccc1)c1c(O)ccc2ccccc12 (stereo unspecified) | 26.6% | -2.8% | 10.8% | -33.2% | -2.5% | -5.25%
36 | Cc1ccccc1NC(=O)NNc1ccccc1 | 17% | -0.65% | 7.35% | 10.7% | -2.9% | 3.85%
